Results published in ChEMBL document CHEMBL3988442, “University of Dundee, Small-Polar-MMV Screening Library” (2021).
Screen size: about 69,000 compounds; about 950 (1.4%) showed an effect of 50% or more. The sample holds strong results, similar compounds and a random draw of the others, so the mix is not that of the screen.

The compounds below were run on Mycobacterium tuberculosis (assay: Cornell M. t heat shock assay; note: in the data most compounds retested in dose-response had high values).
Type: functional, organism-based
Set-up: dose or concentration left out as unconfirmed
In the case of Cc1noc([C@@H]2C[C@H](NC(=O)Nc3ccccc3)CN2C)n1, the “Percent Effect” value is reported as -29.39%. O=C1OC2(CCN(C(=O)C3NCCc4[nH]cnc43)CC2)c2ccccc21 (stereo unspecified) was tested, and the “Percent Effect” value was 26.76%. With CN(CCO)C[C@@H]1CN(C2CCN(c3ccccc3Cl)CC2)C[C@@H]1CO the “Percent Effect” value was 81.68%. In the case of Fc1cnc(N2CCO[C@H]3[C@H](OCCN4CCCC4)CC[C@@H]32)nc1.O=C(O)C(F)(F)F, the “Percent Effect” value is reported as -1.217%. In the case of COC[C@]12COC[C@H]1CN(Cc1cc(OC)cc(OC)c1)C2.O=C(O)C(F)(F)F, the “Percent Effect” value is reported as 3.349%. In the case of CC(C)c1nn(C)c(Cl)c1CNCc1ccc2c(c1)OCO2.Cl, the “Percent Effect” value is reported as 15.25%. COc1ccccc1CCN(C)Cc1nc(N)nc(N(C)C)n1 was tested, and the “Percent Effect” value was 10.83%. For O=C(O)C(F)(F)F.O=C1N(CC2CC2)CCC12CCCN(c1ncc(F)cn1)C2 (stereo unspecified), the “Percent Effect” value was 23.17%. In the case of COc1ccccc1N1CCC(NCc2c(C)noc2C)C1 (stereo unspecified), the “Percent Effect” value is reported as -23.49%. With CCOCCCn1c(NC(=O)c2ccc(C)nc2)nc2ccccc21 the “Percent Effect” value was 25.39%. With CS(=O)(=O)N1CCN(C(=O)CCC2CCCO2)CC1 (stereo unspecified) the “Percent Effect” value was 9.25%. For CC(=O)N1C(CN2CCCC2)C[C@@H]2CN(C(=O)c3ccoc3)CC[C@@H]21.O=C(O)C(F)(F)F (stereo partly specified), the “Percent Effect” value was -8.828%. For Cc1nn(C)cc1-c1cncn1CCN(C)C1CCCC1.Cl, the “Percent Effect” value was 1.181%. With O=C(O)C(F)(F)F.O=C(O)C(F)(F)F.O=C1COC2(CCN(Cc3ccncc3)CC2)CN1c1ccccc1 the “Percent Effect” value was -2.605%. COc1cccc(C(=O)N2CCOC3(CCCN(C(C)=O)C3)C2)c1 (stereo unspecified) was tested, and the “Percent Effect” value was 5.566%. With Cc1noc(C)c1CN1CCC2(CC1)NC(=O)CC2c1ccccc1.O=C(O)C(F)(F)F (stereo unspecified) the “Percent Effect” value was 5.51%. CN(C)CCN1CCO[C@@H]2CN(C(=O)Cc3ccsc3)CC[C@@H]2C1 was tested, and the “Percent Effect” value was 50.48%. In the case of O=C(c1ccc[nH]1)N1CCCn2c(CN3CCCCC3)nnc2C1, the “Percent Effect” value is reported as 16.28%. With Cc1cccc(CN(Cc2ccccn2)Cc2ncc(C(C)(C)C)o2)c1 the “Percent Effect” value was 77.52%. With COCCN1CCC2(CC1)CC(NC(=O)CN(C)C)c1ccccc1O2.O=C(O)C(F)(F)F.O=C(O)C(F)(F)F (stereo unspecified) the “Percent Effect” value was -9.867%. With Cc1csc(CN2CCC[C@]3(C[C@@H](Oc4ccccn4)CO3)C2)n1.O=C(O)C(F)(F)F.O=C(O)C(F)(F)F the “Percent Effect” value was -18.33%. CS(=O)(=O)N1C[C@@H]2CC[C@H](C1)N(C(=O)CCc1n[nH]c3c1CCCC3)C2 was tested, and the “Percent Effect” value was 3.499%. With Cc1cccc(CN2CC3(CCN(C4CCOC4)CC3)OCC2=O)n1.O=C(O)C(F)(F)F.O=C(O)C(F)(F)F (stereo unspecified) the “Percent Effect” value was -30.47%. With CC(=O)N1[C@H](CN(C)C)C[C@@H]2CN(C(=O)c3cnc(C)cn3)CC[C@@H]21.O=C(O)C(F)(F)F the “Percent Effect” value was -17.11%. For CC(c1cccc(-c2nccn2CCc2ccccn2)c1)N(C)C (stereo unspecified), the “Percent Effect” value was -27.93%. With Cc1cc(C(=O)NC2=NCCS2)c(C)n1-c1ccccn1 the “Percent Effect” value was 4.567%. With Cl.O=C1CC2(CCNCC2)C(=O)N1c1cccc(F)c1 the “Percent Effect” value was -6.229%. COc1cccc(C(NCc2ccc(SC)cc2)c2nccn2C)c1 (stereo unspecified) was tested, and the “Percent Effect” value was 112.8%. In the case of Cc1cnn(CC2CCCCN2Cc2nc(C)c3ccccc3n2)c1 (stereo unspecified), the “Percent Effect” value is reported as 67.77%. With COc1ccccc1C(=O)N1CCOC2(CCCN(C(C)=O)C2)C1 (stereo unspecified) the “Percent Effect” value was 71.6%. In the case of N#Cc1ccc(NCCNc2ccc(C(F)(F)F)cn2)nc1, the “Percent Effect” value is reported as 51.52%. COc1ccc(C(=O)N2CC(=O)N(Cc3cccs3)CC(O)C2)cc1 (stereo unspecified) was tested, and the “Percent Effect” value was 14.04%. For Cn1cc(CN2CC[C@@H]3[C@@H](CO[C@H]3CNC(=O)c3ccco3)C2)cn1.O=C(O)C(F)(F)F.O=C(O)C(F)(F)F, the “Percent Effect” value was -15.87%. COCc1nc(N2CC[C@H](N(C)C)C2)c2cnn(C)c2n1 was tested, and the “Percent Effect” value was -4.11%. For O=C(c1cc(COc2ccc3c(c2)OCO3)[nH]n1)N1CCOCC1, the “Percent Effect” value was 27.44%. For COc1cccc(CNCc2nc3ccccc3c(=O)[nH]2)c1, the “Percent Effect” value was 81.36%. CCC(CC)C(=O)N1CCOC2(COCCN(CC(=O)NC)C2)C1.O=C(O)C(F)(F)F (stereo unspecified) was tested, and the “Percent Effect” value was -7.076%. O=C(CN1CCCC1Cn1cncn1)Nc1nccs1 (stereo unspecified) was tested, and the “Percent Effect” value was 4.576%. In the case of c1ccc(Oc2ccc(OC34CCCN(CC3)C4)cc2)cc1 (stereo unspecified), the “Percent Effect” value is reported as 98.13%. NC[C@H]1CC[C@H](C(NC(=O)c2cccc(F)c2)c2ccccn2)CC1 (stereo partly specified) was tested, and the “Percent Effect” value was 107.2%. For Cn1cc(-c2csc(N3CCCCCC3)n2)cn1, the “Percent Effect” value was 70.2%. In the case of CN1Cc2ccccc2CC2(CCN(CCO)CC2)C1=O.O=C(O)C(F)(F)F, the “Percent Effect” value is reported as 19.63%. With CC[C@]12CN3C[C@](CC)(CN(C1)C3c1[nH]c(=O)[nH]c(=O)c1C)C2=O (stereo partly specified) the “Percent Effect” value was 72.7%. With CCCc1cncnc1N1CCC(NCc2cc3ccccc3[nH]2)CC1 the “Percent Effect” value was 103.5%. For CNC(=O)c1cc2c(nc1NCC1CC1)CCN(CC1CC1)CC2.O=C(O)C(F)(F)F.O=C(O)C(F)(F)F, the “Percent Effect” value was -24.38%. In the case of CC(=O)c1c(C)nn(CC(=O)Nc2ccc(F)cc2)c1C, the “Percent Effect” value is reported as 21.2%. Clc1ccc2cccnc2c1CN1CCCCC1Cn1cncn1 (stereo unspecified) was tested, and the “Percent Effect” value was 36.55%. In the case of O=C(O)C(F)(F)F.O=C(c1cscn1)N1CC[C@@H]2[C@@H]1CCN2CC1CCOCC1, the “Percent Effect” value is reported as 39.35%. In the case of O=C(c1c[nH]c2ccccc2c1=O)N1CCSCC1, the “Percent Effect” value is reported as 105.4%. With CCN1CCC2(CC1)OCCN2C(=O)c1cc(Cl)c(OC)c(Cl)c1.Cl the “Percent Effect” value was 13.79%. With CCc1cnc(N)nc1N[C@@H](C)c1ncccc1C the “Percent Effect” value was -10.37%. With Cn1ccc(-c2cc(C(=O)N3CCCCC3)c3ccccn23)n1 the “Percent Effect” value was 2.688%. In the case of Cc1ccccc1C1CCN(CCn2cc(-c3nccn3C)nn2)C1 (stereo unspecified), the “Percent Effect” value is reported as 32.84%. NC(=O)C1Cn2ccnc2C2(CCN(C(=O)NC3CCCC3)CC2)O1.O=C(O)C(F)(F)F (stereo unspecified) was tested, and the “Percent Effect” value was 2.522%. COc1ccc(N2CCN(C(=O)Cn3nccc3C)CC2(C)C)cc1 was tested, and the “Percent Effect” value was 16.6%. With CC1CCN(c2cncc(CCC3CCCN3)n2)CC1.Cl (stereo unspecified) the “Percent Effect” value was -9.936%. CCN1C(=O)CC[C@]12CC[C@@H](NC(=O)NCc1cccnc1)CC2.O=C(O)C(F)(F)F was tested, and the “Percent Effect” value was 4.335%. CCOC(=O)C(CO)NC(=O)CCc1cccc(OC2CCCC2)c1 (stereo unspecified) was tested, and the “Percent Effect” value was -10.42%. For CCc1[nH]c2c(CNc3cc(C)nc(NC)n3)cc(C)cc2c1C, the “Percent Effect” value was 100.4%. In the case of CC(C)NC(=O)N(Cc1cc(O)nc2ccccc12)C(C)C, the “Percent Effect” value is reported as -8.593%. With O=C(NC1CCC1)[C@H]1C[C@@H]2CN(C(=O)Nc3ccc(F)cc3)C[C@H]1O2 the “Percent Effect” value was -5.328%. With Cc1nc(-c2ccc(Cl)cc2)n(CC(=O)NC(C)C)c(=O)c1CCO the “Percent Effect” value was 47.89%. For CCOCC1CN(Cc2cccnc2)Cc2nn(C)cc21.O=C(O)C(F)(F)F.O=C(O)C(F)(F)F (stereo unspecified), the “Percent Effect” value was -34.52%. CCS(=O)(=O)N1CC(=O)N(Cc2ccccc2OC)CC(O)C1 (stereo unspecified) was tested, and the “Percent Effect” value was 62.67%. With CCCn1nc(C)c(-c2cncn2CCN(C)C2CCCC2)c1C.Cl the “Percent Effect” value was 7.382%. O=C(O)C(F)(F)F.O=C(O)C(F)(F)F.O=c1ccc2c(n1Cc1cccnc1)CCN(Cc1ccoc1)CC2 was tested, and the “Percent Effect” value was -14.95%. For Cl.c1cc(CNCc2ccc(Cn3cncn3)cc2)c2c(c1)OCCO2, the “Percent Effect” value was -1.246%. In the case of Cc1ccc(-c2ccc(C3CNCCO3)nc2)cc1.Cl (stereo unspecified), the “Percent Effect” value is reported as -12.85%. For Cc1nc[nH]c1C(=O)N1CCC2(CC1)CN(CCN(C)C)C(=O)O2, the “Percent Effect” value was 17.79%. In the case of O=C(O)C(F)(F)F.O=C(c1ccco1)N1CCO[C@@H]2CN(Cc3nccs3)CC[C@@H]2C1, the “Percent Effect” value is reported as 4.898%. For CCOc1ncccc1NC(=O)c1cc(C)sc1C, the “Percent Effect” value was 19.66%. With Cc1cc(Nc2nc(C)cs2)nc(C2CCCCN2CCO)n1 (stereo unspecified) the “Percent Effect” value was 103.2%. In the case of O=C(CC1CC2(CCN(CC3CC3)CC2)c2ccccc21)NC1CCC1.O=C(O)C(F)(F)F (stereo unspecified), the “Percent Effect” value is reported as -33.11%. In the case of CCN(C)c1ncnc2c1CCN(Cc1ccsc1)CC2.O=C(O)C(F)(F)F.O=C(O)C(F)(F)F, the “Percent Effect” value is reported as -17.94%. CC(C)c1nc2c(n1C)CCN(Cc1nc(-c3ccoc3)no1)C2 was tested, and the “Percent Effect” value was -1.716%. In the case of CC(C)N(C)Cc1cn2c(n1)CN(C(=O)Cc1ccccc1)CC2.O=C(O)C(F)(F)F, the “Percent Effect” value is reported as -8.481%. With COCC(=O)N1CCC(=O)N(C2CCCC2)Cc2cc(F)ccc21 the “Percent Effect” value was 44.15%. In the case of COCCN1CCCC2(CCC(=O)N2Cc2cccnc2)C1.O=C(O)C(F)(F)F (stereo unspecified), the “Percent Effect” value is reported as -18.4%. With Cc1nc(CN2CCO[C@@H]3CN(Cc4cccs4)C[C@@H]3C2)cs1.O=C(O)C(F)(F)F.O=C(O)C(F)(F)F the “Percent Effect” value was -15.47%. In the case of O=S(=O)(NCCNc1cc(-n2cccn2)ncn1)c1cccs1, the “Percent Effect” value is reported as -0.2009%. For CCCC(O)CN1CCC(=O)N(CCOC)Cc2cc3c(cc21)OCO3 (stereo unspecified), the “Percent Effect” value was 26.79%. With O=C(O)C(F)(F)F.O=C1Nc2ccccc2C12CCN(Cc1cccs1)CC2 the “Percent Effect” value was -5.404%. With Clc1ccccc1C1(c2ccnc(C3CCCC3)n2)CCNCC1 the “Percent Effect” value was 57.06%. With CCCc1cc(=O)[nH]c(SCc2ccccn2)n1 the “Percent Effect” value was 69.86%. In the case of CN1CCS(=O)(=O)[C@@H]2CCN(C(=O)CC(C)(C)C)CC[C@@H]21.O=C(O)C(F)(F)F, the “Percent Effect” value is reported as -1.789%. With Cc1cccc(CN2CCCC2c2cccc(Nc3nccs3)n2)c1 (stereo unspecified) the “Percent Effect” value was 104%. With CC(O)CNc1nc(-c2cccnc2)nc2c1CCC2 (stereo unspecified) the “Percent Effect” value was 6.387%. Cc1ncc2c(n1)CCCC2NC(=O)c1ccncc1 (stereo unspecified) was tested, and the “Percent Effect” value was -6.944%. In the case of COC(C(=O)NCc1c(C)nc2cc(=O)[nH]n2c1C)c1ccccc1 (stereo unspecified), the “Percent Effect” value is reported as 5.148%. With CCCC(=O)Nc1ccc2c(c1)C1(CCOCC1)CN2CCOC.O=C(O)C(F)(F)F the “Percent Effect” value was 15.62%. For CC(Nc1cccc(COCc2ccco2)c1)C(=O)NC(N)=O (stereo unspecified), the “Percent Effect” value was 0.6149%. For COc1ccnc(CN2CCCC(CCc3ccc(F)cc3)C2)c1OC (stereo unspecified), the “Percent Effect” value was 80.3%. For Oc1cccc(-c2cc(C3CCN(Cc4cncnc4)C3)ccn2)c1 (stereo unspecified), the “Percent Effect” value was 20.76%. With O=c1[nH]c(CCN2CCCCC2Cn2cccn2)nc2ccccc12 (stereo unspecified) the “Percent Effect” value was 29.01%. With Cc1nc(CN2CCC3(CCCN(Cc4ccoc4)C3)C2=O)cs1.O=C(O)C(F)(F)F.O=C(O)C(F)(F)F (stereo unspecified) the “Percent Effect” value was -16.93%. In the case of O=C(O)C(F)(F)F.O=C(O)C(F)(F)F.O=C(O)C(F)(F)F.c1ccc(COC[C@H]2CC[C@H]3[C@H](CCN3Cc3ccccn3)O2)nc1, the “Percent Effect” value is reported as 4.762%. For CCN1CCc2c(sc3c2C(=O)NC(/C=C/c2ccco2)N3)C1 (stereo unspecified), the “Percent Effect” value was -25.76%. Cc1nnc(N2CC[C@H]3O[C@H](C(=O)NCc4ccccn4)CC[C@H]32)s1.O=C(O)C(F)(F)F.O=C(O)C(F)(F)F was tested, and the “Percent Effect” value was -4.989%. In the case of Cc1ccc(C(=O)N2CCc3ncnc(-c4cnn(C)c4)c3CC2)cn1.O=C(O)C(F)(F)F, the “Percent Effect” value is reported as -33.4%. For c1ccc(-c2cc(CN3C[C@H]4CC[C@H]3C4)on2)cc1, the “Percent Effect” value was 7.341%. In the case of Cc1nc(CN2CCCCC2Cn2cncn2)nc2ccccc12 (stereo unspecified), the “Percent Effect” value is reported as -16.52%.
